# Source: PubChem BioAssay (National Center for Advancing Translational Sciences (NCATS))
# DT40 TDP1 CPT = qHTS for Inhibitors of human tyrosyl-DNA phosphodiesterase 1 (TDP1): qHTS in cells in presence of CPT. Potency, µM (series often up to 46.2 µM), for the others: at the top dose activity change, negative = growth inhibition, hits mostly inhibitors. chicken DT40 Tdp1-/-;hTDP1 cells + 20 nM CPT, ATP luminescence, 48 h. 420,000 tested, 12% active. AID 686979, 2013; note: potency is the fitted concentration of half-maximal effect; nearly all actives have a fitted effect of over 55% in size
#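 Cell growth measured by CellTiter-Glo luminescence after a minimum 48 h, 37 C compound exposure with 20 nM CPT in Tdp1-knockout DT40 cells stably expressing hTDP1, seeded 400/well; qHTS titration format.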
# HT1080NT lethal = qHTS for induction of synthetic lethality in tumor cells producing 2HG: qHTS for the HT-1080-NT fibrosarcoma cell line | HT-1080-NT fibrosarcoma viability, CellTiter-Glo ATP luminescence, 48 h | Potency, µM (doses to about 46.1 µM), for inactives: at the top dose activity, negative = less viability, usual class: cytotoxic | 360,000 tested, 1.6% active;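 note: NT is the 2HG producing partner of a matched IDH1 knockdown line; potency is the fitted concentration of half-maximal effect; 0% = DMSO-treated cells and -100% = media-only wells without cells; nearly all actives have a fitted effect of over 55% in size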
#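 Fibrosarcoma NT cells, 750 per well in 5% FBS RPMI, were exposed to compound for 48 hours. Viability: CellTiter-Glo luminescence.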
# TDP1 cell noCPT = qHTS for Inhibitors of human tyrosyl-DNA phosphodiesterase 1 (TDP1): qHTS in cells in absence of CPT | DT40 Tdp1-/- hTDP1 cells, no CPT, ATP luminescence, 48 h | Potency, µM (top dose mostly 46.2 µM), for the others: top-dose activity change, negative = growth inhibition, most hits filed as inhibitors | 420,000 tested, 15% active; note: potency is the fitted concentration of half-maximal effect; nearly all actives have a fitted effect of over 55% in size
#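 Readout: luminescence from CellTiter-Glo after 30 min in the dark at RT. Cells: DT40 Tdp1-/- with stable hTDP1, 400/well. Exposure: compounds alone, ≥48 hr, 37 °C.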
# HT1080 IDH1KD tx = qHTS for induction of synthetic lethality in tumor cells producing 2HG: qHTS for the HT-1080-IDH1KD cell line; HT-1080 IDH1 knockdown viability, ATP luminescence, 48 h; Potency, µM (highest dose often 46.1 µM), for the others: at the top dose activity, negative = toxicity, most hits filed as cytotoxic; 360,000 tested, 2% active; AID 686971, 2013;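 note: potency is the fitted concentration of half-maximal effect; 0% = DMSO wells and -100% = cell-free medium wells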
#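 Cytotoxicity counter-line: IDH1KD HT-1080, 48 h, CellTiter-Glo. Curves classed by r2, magnitude and activity.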
# IL1B secr inh = qHTS for Inhibitors of Inflammasome Signaling: IL-1-beta AlphaLISA Primary Screen; THP-1 LPS/ATP IL-1B secretion, AlphaLISA, 16 h; hits give low values; activity change, % at 57.5 µM; 360,000 tested, 4.7% active; AID 743279, 2014; in the data active = activity change below about -50%; inconclusive = mostly about -30% to -49%
#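 THP-1 cells pretreated 1 hr with compounds (up to 57.5 uM final), then stimulated with LPS (250 ng/mL final) plus ATP (1.25 mM final); secreted IL-1B measured by AlphaLISA after 16 hr, decreased signal indicating inhibition.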
# 12-LOX inh = Primary qHTS assay for inhibitors of human arachidonate 12S-lipoxygenase (ALOX12): Round 2. purified 12hLO, xylenol orange hydroperoxide absorbance. Potency, µM (highest dose often 108 µM), for inactives: top-dose activity change, negative = inhibition, usual class: inhibitors. 580,000 tested, 1.1% active; note: potency is the fitted concentration of half-maximal effect
# Target sequence (P18054 whole entry, looked up): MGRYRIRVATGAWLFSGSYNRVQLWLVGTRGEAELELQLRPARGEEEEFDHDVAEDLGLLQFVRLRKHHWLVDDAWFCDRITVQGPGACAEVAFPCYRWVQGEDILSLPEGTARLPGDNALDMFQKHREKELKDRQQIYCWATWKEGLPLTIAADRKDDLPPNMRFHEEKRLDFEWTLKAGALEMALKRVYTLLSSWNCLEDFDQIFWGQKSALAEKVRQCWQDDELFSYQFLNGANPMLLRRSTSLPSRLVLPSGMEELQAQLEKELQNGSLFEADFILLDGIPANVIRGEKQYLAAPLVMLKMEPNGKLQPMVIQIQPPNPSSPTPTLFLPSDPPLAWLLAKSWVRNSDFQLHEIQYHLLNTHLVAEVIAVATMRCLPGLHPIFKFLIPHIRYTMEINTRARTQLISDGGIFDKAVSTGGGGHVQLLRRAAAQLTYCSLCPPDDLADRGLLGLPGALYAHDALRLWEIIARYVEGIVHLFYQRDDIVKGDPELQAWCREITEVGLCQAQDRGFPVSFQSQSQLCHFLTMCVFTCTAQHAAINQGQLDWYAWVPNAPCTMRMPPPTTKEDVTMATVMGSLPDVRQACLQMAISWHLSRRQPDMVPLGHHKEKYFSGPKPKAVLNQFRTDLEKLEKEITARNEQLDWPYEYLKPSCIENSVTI
#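 Purified human 12hLO (150 nM final) in 25 mM Hepes, 0.01% Triton X-100, pH 7.0 was preincubated 15 min at room temperature with compound. Then 40 uM arachidonic acid was added, 30 min. Hydroperoxide was read by Fe-XO absorbance ratio 573/405 nm.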
# Numbers without * were called inactive; ? = inconclusive; . = not tested or not shown; ! = not confirmed by another sample; [ ] = remark or other dose. The full list was thinned out, with hits kept by preference. Unless noted, calls come from the whole dose curve; as a rule, active = well fitted curve in the direction sought with a large enough effect; inconclusive = small, poorly fitted or top-dose-only effect, or another doubt; inactive = no such curve, though single readings can be large; an effect the other way counts as inactive or inconclusive. Unless noted, % is set by controls: 0 for no effect and ±100 for the full control effect.
SMILES,DT40 TDP1 CPT,HT1080NT lethal,TDP1 cell noCPT,HT1080 IDH1KD tx,IL1B secr inh,12-LOX inh
Cn1nc(-c2cccs2)cc1[C@H]1CN2CC[C@H]1C[C@@H]2CN,.,.,.,.,.,101%[176 µM]
CCN[C@H](C)Cc1cccc(C(F)(F)F)c1,3%[92.5 µM],.,4%[92.5 µM],.,.,.
CC[C@H](C)[C@H]1O[C@]2(C=C[C@@H]1C)C[C@@H]1C[C@@H](C/C=C(\C)[C@@H](O[C@H]3C[C@H](OC)[C@@H](O[C@H]4C[C@H](OC)[C@@H](O)[C@H](C)O4)[C@H](C)O3)[C@@H](C)/C=C/C=C3\CO[C@@H]4[C@H](O)C(C)=C[C@@H](C(=O)O1)[C@]34O)O2,?,.,16µM*,.,.,.
CCC1C(c2cc(OC)c(OC)c(OC)c2)c2cc3c(cc2OC1N1CCCC1)OCO3 (stereo not drawn),5.2µM*,?,4.1µM*,?,-18,?
COc1cccc(CCNCc2cccc(C(F)(F)F)c2)c1,-1%,-21%,?,-16%,-136*,?
Oc1cccc[c]1[Hg][Cl],0.19µM*,.,0.15µM*,.,.,.
COc1ccc(OCC(=O)N2CCN(Cc3cc(=O)n4nc(-c5ccc(OC)cc5)sc4n3)CC2)cc1,15µM*,.,21µM*,.,.,-13%
CCOc1ccc(/C=C2/C(=O)NC(=O)N(CCc3ccc(F)cc3)C2=O)cc1,6%,1%,9%,0%,4,?
CC(N)C(=O)c1ccccc1 (stereo not drawn),.,.,.,.,.,-36%
CC(C)n1nc(-c2cc3cc(O)ccc3[nH]2)c2c(N)ncnc21,0.094µM*,.,0.17µM*,.,.,-8%[22.9 µM]
CN(Cc1ccccc1)C[C@H]1CN2CC[C@H]1C[C@@H]2CNC(=O)c1ccc(C(F)(F)F)cc1,.,.,.,.,.,-13%
CCC(OC(C)=O)C(CC(C)NC)(c1ccccc1)c1ccccc1 (stereo not drawn),22µM*,.,25µM*,.,.,.
CCN(CC)C(=O)COc1cc(C)cc2oc(=O)c3c(c12)CCCC3,?,-4%,?,-4%,-50*,-12%
COc1ccccc1CNC(=O)[C@H]1CN2CC[C@H]1C[C@@H]2Cn1cc(-c2ccccn2)nn1,.,.,.,.,.,-5%[176 µM]
CN1CCC(O)(c2ccc(Cl)cc2)C(C(=O)c2ccc(Cl)cc2)C1 (stereo not drawn),2.6µM*,-1%,2.9µM*,5%,-15,?
N#Cc1ccc2nc(-c3ccc(CN4CCC(n5nnc6ccccc65)CC4)cc3)c(-c3ccccc3)nc2c1,.,.,.,.,.,-9%
Cc1ccc2c(CN3CC=C(c4ccccc4)CC3)cc(=O)oc2c1C,?,4%,23µM*,5%,1,-19%
C=CCn1c(O)c(C(C)=NCc2cc(OC)cc(OC)c2)c(=O)[nH]c1=O,4.1µM*,3.7µM*,1.6µM*,5.8µM*,71,-1%
Cc1ccccc1NCC(=O)N/N=C/C(Br)=C/c1ccccc1,5.2µM*,?,13µM*,18µM*,?,-4%
Cc1ccccc1-n1c(Cn2ncc3c(N)ncnc32)nc2cccc(C)c2c1=O,.,.,.,.,.,-21%[57.4 µM]
CN(C)c1ccc(P(=S)(N(C)C)N(C)C)cc1,?,10%,?,1%,8,14%
O=c1ccc(-c2ccccc2F)c2n1C[C@H]1C[C@@H]2CN(S(=O)(=O)c2ccccc2)C1,.,.,.,.,.,48%[176 µM]
COc1ccc2c3c([nH]c2c1)C(C)NCC3 (stereo not drawn),2.6µM*,-5%,?,-1%,0,189%
CCc1ccccc1NC(=O)c1cccn(Cc2ccccc2F)c1=O,-10%,.,-1%,.,.,0%
